High-throughput results as filed in PubChem BioAssay.
ClpP mod: qHTS Assay for Activators of ClpP. ATP-dependent Clp protease proteolytic subunit (Bacillus subtilis (strain 168)), P80244. purified B. subtilis ClpP, FRET peptide cleavage, 20 min. Potency, µM (series often up to 57.5 µM), for inactives: top-dose activity change, negative = active. 340,000 compounds, 1.9% hits; active means well fitted falling curve with a large enough effect; inconclusive means small, poorly fitted or top-dose-only effect; inactive means no such curve, though single readings can be large or run the other way; further: the source files actives as falling curves though it sought activators and does not explain the sign; nearly all actives have a fitted effect of over 65% in size
Target sequence (P80244 whole entry, looked up): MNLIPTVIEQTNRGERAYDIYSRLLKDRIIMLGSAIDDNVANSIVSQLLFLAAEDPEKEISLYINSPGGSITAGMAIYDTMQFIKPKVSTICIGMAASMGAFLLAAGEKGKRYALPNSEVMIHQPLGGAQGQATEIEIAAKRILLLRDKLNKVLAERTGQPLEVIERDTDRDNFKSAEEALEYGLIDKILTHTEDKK
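Buffer: 100 mM Tris/HCl pH8, 100 mM KCl, 0.05% low protease BSA, 2.5% glycerol, 0.01% Tween-20. ClpP 10 microg/mL final; 20 min RT; delta FRET normalized to ADEP and DMSO controls.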
GALK inh: qHTS Assay for Inhibitors of Human Galactokinase (GALK); P51570; Purified GALK, Kinase-Glo residual ATP luminescence; Potency, µM (top dose mostly 57.5 µM), for the others: top-dose activity change, negative = inhibition, usual class: inhibitors; 270,000 compounds, 0.007% hits; AID 1868, 2009; further: on the % scale 0 is the no-effect control and ±100 the full control effect
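Kinase-Glo Plus luminescence measured ATP left after a 1 h room-temperature reaction. The reaction used 5 nM GALK, 100 uM galactose and 35 uM ATP at pH 8.0 (20 mM HEPES, 5 mM MgCl2, 60 mM NaCl, 1 mM DTT, 0.01% BSA).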
USP2a block: qHTS Assay for Inhibitors of Ubiquitin-specific Protease USP2a Using CHOP2 as the Reporter. USP2 core, Ub-CHOP2 coupled fluorogenic reporter, 485/531. Potency, µM (series often up to 38.3 µM), inactives show at the top dose activity change, negative = inhibition, usual class: inhibitors. Ubiquitin carboxyl-terminal hydrolase 2 (Homo sapiens), O75604. 330,000 compounds, 0.01% hits;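 further: plate controls were DMSO wells for no effect and full inhibition by NEM control for full effect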
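Cell-free coupled assay: 10nM USP2 core preincubated 30min RT with compound in Tris-HCl pH 8.0/CaCl2/CHAPS buffer, then 25nM Ub-CHOP2 and 25nM reporter substrate; fluorescence (Ex 485/Em 531) read after 60min RT, normalized to NEM inhibition, concentration-response curves fitted.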
Eya2 phos inh: qHTS Assay for Inhibitors of the Phosphatase Activity of Eya2; recombinant Eya2, OMFP fluorescence dephosphorylation (OMFP is methylfluorescein phosphate); Potency, µM (doses to about 76.9 µM), inactives show top-dose activity, negative = inhibition, usual class: inhibitors; Protein phosphatase EYA2 (Homo sapiens), O00167; 330,000 compounds, 0.006% hits; further: on the % scale 0 is the no-effect control and ±100 the full control effect
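Eya2 (0.2 uM) preincubated 10 min at ambient with compound, then OMFP substrate added at 50 uM; 10 min reaction in 50 mM HEPES pH 7.5, 50 mM NaCl, 5 uM MgCl2, 0.05% BSA, 1 mM DTT. Fluorescence read at Ex 485/Em 525 nm.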
Numbers without * were called inactive; ? = inconclusive; / = no result given; ! = not confirmed by another sample. This excerpt belongs to a sample that is enriched for hits. Unless noted, the call rests on the fitted dose curve; in most records, active means well fitted inhibition curve with a large enough effect; inconclusive means small, poorly fitted or top-dose-only effect, or effect the other way; inactive means flat fitted curve, though single readings scatter. Potency means the concentration at half of the fitted maximal effect.

SMILES	ClpP mod	GALK inh	USP2a block	Eya2 phos inh
Cn1c(=N)c(S(=O)(=O)c2ccccc2)cc2c(=O)n3ccccc3nc21	7.9µM*	1%	3%	6%
Cc1cc(=O)oc2cc(OCC(=O)NC3CCCC3)ccc12	5%	/	-1%	-22%
COc1ccc(-c2cc(-c3ccccc3)c(C#N)c(SCC(=O)Nc3ncc(C)s3)n2)cc1	7.9µM*	/	1%	3%
COC(=O)c1ccc(C)c(NC(=O)CN(c2cc(OC)ccc2OC)S(C)(=O)=O)c1	0%	2%	-1%	6%
CCCc1c(O)c2ccccc2[nH]c1=O	14µM*	-2%	-2%	-3%
Cc1cc(C)c2nc(N3CCOCC3)c(C#N)cc2c1	/	2%	0%	13%
CCN1CCN(c2cc(C)c3cc(NC(=O)Cc4ccccc4OC)ccc3n2)CC1	28µM*	-1%	0%	8%
O=C1[C@H]2[C@@H](c3ccccc3)N[C@]3(CCCN(Cc4ccc(C(F)(F)F)cc4)C3=O)[C@H]2C(=O)N1Cc1ccccc1	1%	/	/	/
Cc1c(C(=O)N2CCN(c3ccccn3)CC2)oc2c(F)cccc12	/	6%	-5%	1%
O=C(O)c1ccccc1NCc1ccco1	4%	-3%	7%	-26%
CC1(C)CC(=O)c2cc(OCC(=O)NCc3cccnc3)ccc2O1	25µM*	-2%	1%	0%
COCCNC(=O)c1ccc(NS(=O)(=O)c2cc(C)ccc2C)cc1	0%	1%	1%	26%
CCN1C(=O)C(CC(=O)Nc2c(C)cccc2C)Nc2cc(S(=O)(=O)N(C)C)ccc21 (stereo not given)	28µM*	14%	5%	-6%
Cc1cc(C(=O)NC(C)c2ccncc2)cs1 (stereo not given)	-3%	1%	-1%	17%
N#Cc1c(/N=C/c2ccco2)oc(-c2ccccc2)c1-c1ccccc1	?	-1%	-1%	-5%
COc1ccc(N2CCN(Cc3cc(=O)oc4cc(-c5ccccc5)c(O)cc34)CC2)cc1	32µM*	1%	2%	19%
Cc1cccc(NC(=O)c2ccoc2C)n1	28µM*	-2%	-1%	11%
COC(=O)c1cc2c(ccn2-c2ccc(F)cc2)n1CC(=O)OC(C)C	-24%	3%	0%	4%
CCC(C)Nc1ncnc2c1cnn2-c1ccc(F)cc1 (stereo not given)	-18%	/	/	/
COC(=O)COc1ccc(/C=N/NC(=O)c2ccc(N(Cc3ccccc3)S(C)(=O)=O)cc2)cc1	32µM*	-3%	0%	-2%
CCn1c(SCC(N)=O)nc2cc(S(=O)(=O)N3CCOCC3)ccc21	/	13%	-4%	-10%
COC(=O)c1ccccc1NC(=O)NCc1ccco1	28µM*	0%	-1%	7%
Cn1c(CNC(=O)c2ccc(Cl)c(Cl)c2)nnc1SCC(=O)Nc1sc2c(c1C#N)CCCC2	-13%	0%	1%	-23%
CCc1cc(C(=O)N2CCN(C(=O)c3ccco3)CC2)sc1C	28µM*	/	0%	-20%
N#Cc1c(N)nc2c(c1-c1ccncc1)CCCCC2	22µM*	-3%	-1%	-1%
SMILES	ClpP mod	GALK inh	USP2a block	Eya2 phos inh
O=C(NCc1nnnn1-c1ccc(F)c(F)c1)c1ccc(S(=O)(=O)N2CCOCC2)cc1	35µM*	/	0%	2%
CCCCNS(=O)(=O)c1ccc(OC)c2ncccc12	28µM*	2%	0%	-19%
COc1cccc(C(=O)NCCc2csc(-c3cccc(F)c3)n2)c1OC	-10%	/	/	/
CC1CCCN(C(=O)CN(C)S(=O)(=O)c2cccc3nsnc23)C1 (stereo not given)	1%	-5%	3%	-1%
Cc1cc(=O)n2c3ccccc3n(CC(O)CN3CCC(C)CC3)c2c1C#N (stereo not given)	35µM*	0%	-1%	-11%
CCNC(=O)COC(=O)c1ccc(-c2nc3ccccc3s2)s1	5%	8%	2%	12%
O=c1[nH]c2ccccc2c(O)c1Cc1ccccc1	-9%	0%	1%	2%
COc1ccc(S(=O)(=O)Nc2cccc(C)c2C)c2cccnc12	/	0%	-1%	-15%
